# According to ChEMBL document CHEMBL5308504, “Tm Shift (DSF) assay results for EUbOPEN Chemogenomics Library” (2023):
# Where “and” joins values, the source holds several entries; their conditions need not be identical. Identical values can stand only once.
# How the values were obtained:
# Conditions in all cases: Compound concentration 20.0 uM, Protein concentration 2.0 uM, Result type QC Liability
# [1] = target: Tyrosine-protein kinase ABL1 (Homo sapiens) (UniProt P00519)
# [2] = target: Cyclin-dependent kinase 2 (Homo sapiens) (UniProt P24941)
# [3] = target: Casein kinase I isoform delta (Homo sapiens) (UniProt P48730)
# Chain of Casein kinase I isoform delta (Homo sapiens) (P48730 whole entry, looked up, canonical isoform): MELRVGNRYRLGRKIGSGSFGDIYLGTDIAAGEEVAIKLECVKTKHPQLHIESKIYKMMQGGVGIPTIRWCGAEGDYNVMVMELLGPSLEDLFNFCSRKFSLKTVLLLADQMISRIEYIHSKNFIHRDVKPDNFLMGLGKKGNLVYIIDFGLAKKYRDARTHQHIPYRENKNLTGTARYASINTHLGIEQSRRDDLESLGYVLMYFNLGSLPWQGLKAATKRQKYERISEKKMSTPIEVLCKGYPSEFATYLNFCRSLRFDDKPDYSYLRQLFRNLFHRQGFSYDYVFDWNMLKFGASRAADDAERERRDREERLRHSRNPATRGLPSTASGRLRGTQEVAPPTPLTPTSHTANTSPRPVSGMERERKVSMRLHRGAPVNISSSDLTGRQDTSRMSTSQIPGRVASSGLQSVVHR
# [4] = target: Glycogen synthase kinase-3 beta (Homo sapiens) (UniProt P49841)
# Chain of Glycogen synthase kinase-3 beta (Homo sapiens) (P49841 whole entry, looked up): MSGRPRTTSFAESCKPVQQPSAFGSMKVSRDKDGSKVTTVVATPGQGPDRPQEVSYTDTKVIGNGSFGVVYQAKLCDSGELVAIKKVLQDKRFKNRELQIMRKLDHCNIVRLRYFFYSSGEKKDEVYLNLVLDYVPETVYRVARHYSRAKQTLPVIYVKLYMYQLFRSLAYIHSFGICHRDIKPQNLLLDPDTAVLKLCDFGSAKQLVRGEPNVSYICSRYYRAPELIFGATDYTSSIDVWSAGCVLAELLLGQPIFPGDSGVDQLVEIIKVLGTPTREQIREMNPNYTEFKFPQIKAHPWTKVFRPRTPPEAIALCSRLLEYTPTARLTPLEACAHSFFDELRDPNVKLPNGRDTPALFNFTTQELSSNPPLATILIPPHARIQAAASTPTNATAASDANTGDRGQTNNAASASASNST
# [5] = target: Mitogen-activated protein kinase 1 (Homo sapiens) (UniProt P28482)
# Chain of Mitogen-activated protein kinase 1 (Homo sapiens) (P28482 whole entry): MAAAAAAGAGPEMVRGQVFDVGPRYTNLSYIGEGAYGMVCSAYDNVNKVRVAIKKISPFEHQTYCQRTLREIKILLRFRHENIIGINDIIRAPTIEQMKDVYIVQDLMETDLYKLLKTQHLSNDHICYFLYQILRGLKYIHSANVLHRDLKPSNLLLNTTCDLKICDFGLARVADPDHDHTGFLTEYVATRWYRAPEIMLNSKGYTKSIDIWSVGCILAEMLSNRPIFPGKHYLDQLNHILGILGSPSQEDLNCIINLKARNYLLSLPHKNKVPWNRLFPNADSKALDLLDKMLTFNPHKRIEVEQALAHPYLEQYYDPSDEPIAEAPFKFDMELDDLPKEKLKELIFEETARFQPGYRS
# [6] = target: T1, Aurora kinase A (Homo sapiens) (UniProt O14965)
# T1 sequence (whole entry): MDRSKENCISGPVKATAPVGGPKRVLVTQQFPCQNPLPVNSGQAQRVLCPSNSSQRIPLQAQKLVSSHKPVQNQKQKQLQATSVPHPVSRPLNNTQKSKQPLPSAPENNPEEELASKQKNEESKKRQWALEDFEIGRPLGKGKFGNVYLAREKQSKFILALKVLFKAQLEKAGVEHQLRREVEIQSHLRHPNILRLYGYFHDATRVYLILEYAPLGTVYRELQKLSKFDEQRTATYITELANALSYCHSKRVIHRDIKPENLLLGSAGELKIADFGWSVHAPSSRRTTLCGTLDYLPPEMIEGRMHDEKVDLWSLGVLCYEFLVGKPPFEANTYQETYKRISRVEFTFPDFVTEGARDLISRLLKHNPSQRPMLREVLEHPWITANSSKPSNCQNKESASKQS
# Chain of Tyrosine-protein kinase ABL1 (Homo sapiens) (P00519 whole entry): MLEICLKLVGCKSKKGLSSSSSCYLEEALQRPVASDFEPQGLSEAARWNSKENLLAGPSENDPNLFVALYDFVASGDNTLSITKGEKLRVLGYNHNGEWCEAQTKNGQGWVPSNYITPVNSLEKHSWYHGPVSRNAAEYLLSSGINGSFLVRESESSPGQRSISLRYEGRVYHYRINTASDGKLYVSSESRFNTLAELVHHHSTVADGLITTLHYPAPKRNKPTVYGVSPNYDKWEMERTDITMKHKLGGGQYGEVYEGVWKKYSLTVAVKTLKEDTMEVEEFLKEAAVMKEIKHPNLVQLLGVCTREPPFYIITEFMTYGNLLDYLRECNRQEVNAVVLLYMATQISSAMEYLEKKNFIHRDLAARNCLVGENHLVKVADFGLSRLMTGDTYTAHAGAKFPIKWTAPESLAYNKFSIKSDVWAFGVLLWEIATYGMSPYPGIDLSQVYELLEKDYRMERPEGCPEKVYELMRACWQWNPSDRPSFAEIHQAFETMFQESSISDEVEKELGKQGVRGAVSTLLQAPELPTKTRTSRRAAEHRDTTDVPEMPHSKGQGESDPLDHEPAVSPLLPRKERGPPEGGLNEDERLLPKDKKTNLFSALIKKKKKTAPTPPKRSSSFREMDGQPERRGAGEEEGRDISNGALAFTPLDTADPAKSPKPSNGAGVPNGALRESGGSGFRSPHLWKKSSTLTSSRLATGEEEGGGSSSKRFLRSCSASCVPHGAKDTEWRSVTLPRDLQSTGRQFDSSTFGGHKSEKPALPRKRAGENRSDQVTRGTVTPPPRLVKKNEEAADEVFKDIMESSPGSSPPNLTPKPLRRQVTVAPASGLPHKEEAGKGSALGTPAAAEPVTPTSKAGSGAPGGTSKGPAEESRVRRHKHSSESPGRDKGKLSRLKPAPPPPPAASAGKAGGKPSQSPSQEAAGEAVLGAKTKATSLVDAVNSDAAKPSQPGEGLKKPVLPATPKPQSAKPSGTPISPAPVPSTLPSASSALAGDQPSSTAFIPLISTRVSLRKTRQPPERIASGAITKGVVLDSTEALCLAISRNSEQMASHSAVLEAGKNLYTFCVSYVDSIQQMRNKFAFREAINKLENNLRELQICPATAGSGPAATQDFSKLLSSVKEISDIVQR
Structure (SMILES),ΔTm [1],ΔTm [2],ΔTm [3],ΔTm [4],ΔTm [5],ΔTm [6]
Cc1ccccc1Oc1cc(-n2c(=O)cc(C(F)(F)F)[nH]c2=O)c2ccccc2c1Cl,-0.09 °C,0.61 °C,0.85 °C,-1.52 °C,-0.82 °C,-1.95 °C
CCCN1CCC(C#N)(NC(=O)[C@H](CC(C)(C)C)NC(=O)N2CCOCC2)CC1,-0.4 °C,1.07 °C,0.1 °C,-0.32 °C,-0.1 °C,-0.11 °C
C#Cc1cnc2[nH]cc(-c3cccc4c3CCN4C(=O)[C@@H]3CCCN3C#N)c2c1,5.17 °C,1.31 °C,2.51 °C,2.99 °C,0.55 °C,4.94 °C
Cn1cc(-c2ccc(-c3cncc(Cl)c3N3CCC4(CCNC4=O)CC3)cc2)cn1,-0.07 °C,-0.46 °C,-0.23 °C,6.99 °C,0.45 °C,1.26 °C
O=C(O)C[C@H]1CC[C@H](c2ccc(NC(=O)c3nnc(Nc4ccc(F)c(F)c4)o3)cc2)CC1,-0.04 °C,0.24 °C,-0.9 °C,-0.67 °C,-2.59 °C,0.92 °C
O=C1CCCc2[nH]c(-c3ccnc(NCC4CC4)c3)c(Nc3ccccc3)c21,-0.41 °C,0.46 °C,3.16 °C,1.37 °C,-0.73 °C,0.11 °C
CC1CCN(C(=O)[C@H](CCn2cccc2C#N)NS(=O)(=O)c2cccc3[nH]ccc23)CC1,0.43 °C,0.31 °C,0.54 °C,0.64 °C,0.72 °C,-0.11 °C
Cc1cn(CCN2CCN(c3ccccc3-c3cc(C#N)cc(C(=O)NCCCN4CCCC4)c3)CC2)c2ccccc12,0.13 °C,0.91 °C,-2.16 °C,-0.98 °C,0.52 °C,-0.16 °C
CNC(=O)c1ccc2c(c1)ncn2-c1ccc(CC(=O)OC(C)(C)C)cc1,4.4 °C,0.07 °C,-0.01 °C,-0.5 °C,0.2 °C,0.99 °C
NCCCc1c(C(=O)O)[nH]c2ccc(C(=O)Nc3ccccc3)cc12,0.08 °C,0.25 °C,0.53 °C,-0.39 °C,0.25 °C,-1.5 °C
c1ccc(C(OC2CCN(CCCc3nnn[nH]3)CC2)c2ccccc2)cc1,0.21 °C,0.54 °C,-0.14 °C,0.65 °C,-0.05 °C,-0.34 °C
COc1cc(-c2cc([C@H](O)C3CC3)n3ncnc(N)c23)ccc1CO,9.08 °C,0.4 °C,4.52 °C,0.91 °C,0.82 °C,1.06 °C
Oc1c(CN2CCCC2)cc(COCc2ccccc2)c2cccnc12,0.07 °C,0.07 °C,1.22 °C,-0.76 °C,0.33 °C,-1.78 °C
Cc1ncc(C(=O)Nc2cc(C(C)(C)C)on2)cc1-n1cc(-c2cnn(C)c2C)nn1,9.67 °C,0.45 °C,2.28 °C,-0.79 °C,0.26 °C,-0.09 °C
C[C@@H]1COCCN1c1cc(=O)n2c(n1)N(Cc1cncc(Cl)c1)[C@H](C(F)(F)F)CC2,0.53 °C,0.54 °C,0.16 °C,0.4 °C,0.34 °C,-0.23 °C
O=C1Nc2ccc(C(=O)c3ccco3)cc2C1=Cc1cc(Cl)c(O)c(Cl)c1,4.46 °C,0.67 °C,3.71 °C,5.93 °C,0.54 °C,5.03 °C
CC(C)(O)c1cn(-c2ccc(-c3cccc(S(C)(=O)=O)c3)cc2)c(C(C)(C)c2ccccc2Cl)n1,-1.7 °C,0.08 °C,-0.27 °C,-0.99 °C,0.15 °C,-3.66 °C
CC(C)c1cnc(NC(=O)Cc2ccccc2)s1,1.04 °C,4.66 °C,2.55 °C,3.64 °C,0.91 °C,-0.53 °C

Structure (SMILES),ΔTm [1],ΔTm [2],ΔTm [3],ΔTm [4],ΔTm [5],ΔTm [6]
CC(=O)Nc1ncc(CN2CCC[C@H](Cc3cc(C)nc(C)c3)C2)s1,0.26 °C,-0.34 °C,-0.41 °C,-0.15 °C,0.35 °C,0.39 °C
N#Cc1ccc(C#CC[C@@H](C#N)NC(=O)[C@@H]2CCCCN2)cc1F,-0.78 °C,0.23 °C,0.14 °C,-0.69 °C,0.24 °C,-0.05 °C
CCCCCCC(Sc1nc(Cl)cc(NCc2ccc(-c3ccccc3)cc2)n1)C(=O)O (stereo unspecified),-0.03 °C,-0.83 °C,0 °C,0 °C,0 °C,-1.22 °C
CCN1C(=O)c2cc(C)ccc2N(C)c2ncccc21,-0.36 °C,0.32 °C,0.14 °C,-0.36 °C,0.23 °C,0.08 °C
Cc1cc(Cn2c(N3CC4(CNC4)C3)nc3cc(Cl)cc(N4CCN(C)CC4)c32)cc(C)c1F,-0.24 °C,0.2 °C,0.39 °C,-1.71 °C,0.34 °C,0.08 °C
CN(C)C(=O)c1sc2nc(N3CCC(S(C)(=O)=O)CC3)cc(C(F)(F)F)c2c1N,-0.62 °C and 1 °C,0.58 °C and 0.19 °C,0.2 °C and 0.17 °C,-0.24 °C and -0.54 °C,-0.76 °C and 0.56 °C,-0.67 °C and 0 °C
CN1CCN(c2ccnc(NCCc3ccccc3)n2)CC1,0.08 °C,0.11 °C,0.22 °C,-0.49 °C,0.69 °C,-0.92 °C
COc1cc(-c2cncc(-c3cnn(C4CCNCC4)c3)c2)cc(OC)c1OC,4.87 °C,0.28 °C,0.76 °C,-0.71 °C,0.5 °C,-0.25 °C
Cc1cnc(-c2cnc(NCCNc3ccc(C#N)cn3)nc2-c2ccc(Cl)cc2Cl)[nH]1,0.86 °C,1.98 °C,1.3 °C,14.6 °C,1.17 °C,2.09 °C
Fc1ccc(-c2c3cccc(C(F)(F)F)c3nn2Cc2ccc(F)cc2Cl)cc1,0.02 °C,0.18 °C,0.79 °C,-1.83 °C,0.06 °C,-1.66 °C
O=C(Cc1ccccc1)Nc1nnc(N2CC[C@@H]3[C@H]2CN3c2cccnn2)s1,0.18 °C,0.43 °C,-0.16 °C,-0.46 °C,0.3 °C,-0.66 °C
Cn1cc(C(=O)O)c2ccc(N3CCC(OCc4c(-c5c(Cl)cccc5Cl)noc4C4CC4)CC3)cc21,0.5 °C,0.93 °C,1.17 °C,0.23 °C,0.52 °C,-1.5 °C
Cc1nc(-c2ccc(C(F)(F)F)cc2)sc1C(=O)NCc1ccc(OC(C)(C)C(=O)O)cc1,0.61 °C,0.76 °C,0.63 °C,-0.64 °C,0.34 °C,0.59 °C
CC[C@@H](Nc1c(C#N)c(-c2ccc(-c3cccc(C)c3F)cc2)nc2cnccc12)C(=O)O,1.07 °C,-0.82 °C,-0.63 °C,0.06 °C,-0.07 °C,5.1 °C
CC(C)c1cnn2c(NCc3ccccc3)cc(NCCCCCCN)nc12,-0.02 °C,1.03 °C,2.94 °C,-0.56 °C,0.38 °C,-1.2 °C
O=C(O)CCCCCC[C@@H]1C(=O)NC(=O)N1CCC(O)C1CCCCC1 (stereo partly specified),0.19 °C,0.46 °C,-0.02 °C,0.34 °C,-0.39 °C,-0.24 °C
COc1cc(N(C)c2ccnc3ccc(C(F)(F)F)cc23)cc(OC)c1OC,0.48 °C,-0.12 °C,1.1 °C,-0.36 °C,0.28 °C,-0.2 °C
Cc1ccc(NS(=O)(=O)c2ccc3c(c2)C2C=CCC2C(c2ccc(C(=O)O)cc2)N3)cc1C (stereo unspecified),-0.61 °C,1.5 °C,0.36 °C,-1.27 °C,-3.84 °C,-2.29 °C
